High-throughput results as filed in PubChem.
Shown is part of a subset that was picked to be rich in hits.
ST2 IL33 inh – blocks human ST2 binding to IL-33. Q01638. AlphaLISA ST2-Fc/biotin-IL-33 interaction, 1 h. inhibition, % for hits at 17 µM. hit rate 2.3% among 78,000; in the data active = inhibition above about 30%
The depositor's hits bear a star; i = inactive; ! = repeats disagree.

SMILES | ST2 IL33 inh
COC(=O)C1=C(NC(=O)c2cccc3ccccc23)CCS1 | 44.0%*
Cc1ccc2oc(-c3ccc(NC(=O)c4cccnc4)cc3O)nc2c1 | i
C=CCn1c(SCC(=O)Nc2sc3c(c2C(=O)OCC)CCC3)nc2ccccc2c1=O | i
O=C1OC(c2ccc([N+](=O)[O-])cc2)=N/C1=C/C=C/c1ccccc1 | i
Cc1cc(C)c(CN2CCOC3(CNCCOC3)C2)c(-n2cccn2)c1 (stereo not drawn) | i
Cc1ccc(CCNC(=O)c2cccn2-c2nnc(N3CCCCC3)s2)cc1 | i
Cc1nc2c(ccc3nc(NC(=O)c4ccc(C#N)cc4)sc32)s1 | 35.0%*
CCOC(=O)c1c(C)oc2c(Br)cc(NS(=O)(=O)c3ccc(C)cc3)cc12 | i
COc1cc(NC(=O)c2cccc(C)c2)c(OC)cc1Cl | i
Cn1c(=O)c2c(nc(N3CCCCC3)n2CCSc2nc3ccccc3o2)n(C)c1=O | 36.0%*!
CCSc1nc2ccccc2n1Cc1ccccc1 | i
COc1cc(/C=C/c2ccc3cccc(O)c3n2)cc(Cl)c1OC | 34.0%*
COc1ccc(S(=O)(=O)N=C2C=C(C(C)C)C(=O)C=C2C)cc1 | i
CCOc1ccc(/C=c2\sc3n(c2=O)CN(c2ccc4c(c2)OCO4)CN=3)cc1 | 31.0%*
CCCc1nc(C)cc(-c2cc(N)nc3[nH]ccc23)n1 | i
COc1ccc(CCNC(=O)N(C)C(C)c2nc(C)sc2C)cc1 (stereo not drawn) | i
Cc1ccc(NC(=O)c2ccccc2[N+](=O)[O-])cc1 | i
CC(=O)N1N=C(c2ccc(F)cc2)Cn2c1nc1c2c(=O)n(C)c(=O)n1C | 55.0%*
COc1ccccc1NC(=O)c1ccccc1F | i
COc1ccc(-n2ncc3c(Nc4ccc(Br)cc4)ncnc32)cc1 | i
CC(c1ccncc1)N(C)C(=O)Cc1ccc(O)c(Cl)c1 (stereo not drawn) | i
COc1cc(C2C(C#N)=C(N)OC3=C2C(=O)CCC3)cc([N+](=O)[O-])c1O (stereo not drawn) | i
CC(C)C1CN(C(=O)c2cccnn2)CCCN1CC1CC1 (stereo not drawn) | i
CC1CCN(c2nc3c(c(=O)n(C)c(=O)n3C)n2Cc2c(F)cccc2Cl)CC1 | i
NC(=O)CCc1c[nH]c2ccccc12 | i
SMILES | ST2 IL33 inh
COc1cc(C(C[N+](=O)[O-])c2c(C)[nH]c3ccccc23)ccc1O (stereo not drawn) | i
COCCCNC(=O)c1cc2cc3cc(OC)ccc3nc2s1 | i
Cc1nc(N2CCOCC2)c2c(C)c(C(=O)N3CCN(c4ccc(F)cc4)CC3)sc2n1 | i
CCC(C(=O)N1CCN(c2ccccn2)CC1)c1ccccc1 (stereo not drawn) | i
COc1cc(/C=C/c2c([N+](=O)[O-])c(=O)n(C)c(=O)n2C)ccc1OCc1ccccc1 | i
O=C(Nc1ccc(N2CCCC2)cc1)c1ccc(F)cc1 | 57.0%*
CCn1c(CCNC(=O)C(C)(C)C)nc2ccccc21 | i
Cc1ccc(CN2C(=O)CSc3ccc(C(=O)NCCCN4CCOCC4)cc32)cc1 | i
CCc1ccc(-c2nc(CN3CCC(C(=O)NCCCN4CCCC4=O)CC3)c(C)o2)cc1 | i
Cc1ccc2sc(-c3ccc(NC(=O)c4ccco4)cc3)nc2c1 | i
O=C1COC[C@H]([C@H](O)c2ccc(NC(=O)c3cccc(F)c3)cc2)N1 | i
COc1ccc(S(=O)(=O)N=C2C=CC(=O)c3ccccc32)cc1 | 39.0%*
C=CCn1c(SCC(=O)Nc2ccccc2[N+](=O)[O-])nc2sc(CC)cc2c1=O | 30.0%*
O[C@@H]1CN(Cc2cccn2-c2ccccn2)CC[C@H]1c1ccc2c(c1)OCO2 | i
COCCn1cc(C(=O)N2CCOCC2)c2c3ccccc3n(C)c2c1=O | i
COc1ccc(CNC2(Cc3cc(CN(C)Cc4ccccc4)on3)COC2)cc1 | i
c1ccc(COCCN2CCCC3(CCNC3)C2)cc1 (stereo not drawn) | i
O=C1NCCN1CCn1ccnc1-c1ccc(CO)o1 | i
CCCCn1c(C)nc2c(sc3nc4c(cc32)COC(C)(C)C4)c1=O | i
Cc1cc(C)c2ccc(CO)nc2c1O | i
CCOc1ccccc1NC(=O)c1sc2ncnc(N3CCN(c4ccccn4)CC3)c2c1C | i
Clc1ccc(Cn2nnc3ccccc32)c(Cl)c1 | i
O=C(c1c[nH]c2ccc(S(=O)(=O)Nc3cccc(C(F)(F)F)c3)cc2c1=O)N1CCCC1 | i
CC(C)(CC(=O)O)CC(=O)N1CC[C@H]2NC(=O)N(c3ccc(F)cc3)C(=O)[C@H]21 | i
Cc1ccc(COc2ccccc2C=O)cc1 | i
COc1ccc(N=Cc2c(O)n(-c3ccccc3C)c(=O)c3ccccc23)c(OC)c1 | 43.0%*
CN1[C@H]2CC[C@@H]1CN(Cc1cc3n(n1)CCCNC3)CC2 | i
O=C(NCCc1csc2c1CCCC2)c1cn(CC2CCCNC2)nn1 (stereo not drawn) | i
